Bioassay records as filed in PubChem.
Compounds with a hit are over-represented: about 3.7% of the library has one in this group of screens.
MITF TRPM1 HTS: increases MITF-driven TRPM1 promoter luciferase signal; 300,000 tested, 0.75% active; SK-MEL-5 TRPM1-promoter luciferase, 24 h; % of positive control, neutral wells = 0; activation, % at 12.5 µM;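 active = mean activation of at least 80% with every replicate also reaching 80%; inconclusive = mean reaches 80% but some replicate falls short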;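 note: 0% = neutral control wells and 100% = parthenolide positive control wells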
rRNA inh HTS: selective bacterial rRNA inhibition in E. coli; E. coli WT GFP vs humanized-ribosome RFP mutants, fluorescence, 24 h; stronger effect = lower value; DMSO median 0, no signal -100; GFP signal change (wild-type ribosome), % (test concentration not listed); 350,000 tested, 1.6% active;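 active = significant combined selectivity score with lowered wild-type GFP, culture density cut under 30%, mutant RFP and density less affected; inactive = any of these conditions unmet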
AF4-AF9 inh: blocks AF4 peptide binding to human AF9. P42568. AlphaScreen, biotin-AF4 peptide binding to FLAG-AF9. inhibition, % at 10 µM. AID 651704. 350,000 tested, 0.47% active;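 active = every replicate reaching a set inhibition limit, whatever the replicate mean, cut at about 25% in these data; inconclusive = mean inhibition reaches that limit but some replicates miss it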;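 note: 0% = plate neutral control median and 100% = total signal loss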
Target sequence (P42568 whole entry, looked up): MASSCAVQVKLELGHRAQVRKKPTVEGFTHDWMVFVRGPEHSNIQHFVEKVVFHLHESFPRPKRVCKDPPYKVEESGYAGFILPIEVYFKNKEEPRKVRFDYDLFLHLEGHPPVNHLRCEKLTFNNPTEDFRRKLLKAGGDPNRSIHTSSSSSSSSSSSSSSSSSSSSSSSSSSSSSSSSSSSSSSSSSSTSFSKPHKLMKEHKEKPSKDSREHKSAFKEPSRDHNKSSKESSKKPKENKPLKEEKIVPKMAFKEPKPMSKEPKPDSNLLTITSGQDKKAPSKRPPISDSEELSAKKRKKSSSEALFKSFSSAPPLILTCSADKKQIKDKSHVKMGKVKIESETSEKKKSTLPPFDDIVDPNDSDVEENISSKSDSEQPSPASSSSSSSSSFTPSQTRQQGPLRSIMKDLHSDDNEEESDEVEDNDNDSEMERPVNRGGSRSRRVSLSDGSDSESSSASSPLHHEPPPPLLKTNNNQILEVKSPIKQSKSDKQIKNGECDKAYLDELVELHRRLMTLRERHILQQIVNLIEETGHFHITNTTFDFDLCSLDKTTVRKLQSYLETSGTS
Wnt act: activates Wnt/beta-catenin signaling in a reporter cell assay. AID 743398. 300,000 tested, 1.2% active. activator, plate reader. activation, % at 9.35 µM; in the data active = activation above about 30%, passing the limit was not always enough; inconclusive = no clear call, values can overlap the other calls;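 note: 0% = neutral control wells and 100% = positive control wells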
esBAF inh: blocks esBAF chromatin remodeling in mouse ES cells | Bmi1-luciferase knock-in reporter, 24 h; 100% = twice the neutral-well signal | reporter increase, % at 12.5 µM | 350,000 tested, 2% active | AID 602393; in the data active = activation above about 40%; inconclusive = no clear call, values can overlap the other calls;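 note: 0% = median of the plate's neutral control wells and 100% = double that signal; a rise in the Bmi1 reporter signal indicates esBAF inhibition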
The depositor's hits bear a star; u = inconclusive; x = no result shown; ! = a repeat was not active.

SMILES	MITF TRPM1 HTS	rRNA inh HTS	AF4-AF9 inh	Wnt act	esBAF inh
Cc1c(CN2CCC(CO)(Cc3ccccc3)CC2)c2ccccc2n1C	-0.2	2.7	10.2	-0.1	x
COc1ccc(S(=O)(=O)N2CC[C@@H]3[C@H]2c2cc(-c4cccc(C#N)c4)ccc2N[C@@H]3CO)cc1	x	-5.8	-2.9	x	6.6
O=C(N=Nc1c(O)[nH]c2ccc(Br)cc12)c1ccco1	x	-5.9	1.2	36.4*	60.1*
O=C(CCC(=O)OCC(=O)c1cccc([N+](=O)[O-])c1)Nc1cccc(Cl)c1Cl	-7.1	x	x	40.1*	x
O/N=C\c1ccc(-c2ccccc2)o1	37.0	-0.9	-0.9	-0.3	55.3*
C/C(=N\NC(=O)c1cccc(S(=O)(=O)N2CCCC2)c1)c1ccncc1	x	4.0	-4.0	-1.8	-12.6
COc1cccc2cc(-c3nc4ccccc4o3)c(=O)oc12	36.2	9.4	-0.7	42.3*	19.1
Fc1ccc(CSc2ncnc3c2ncn3C2CCCCO2)cc1 (stereo not drawn)	69.3	-8.5	-3.6	-3.1	x
Cc1ccc(NC2CCCCC2NS(=O)(=O)c2ccc(Cl)cc2)cc1 (stereo not drawn)	-12.0	6.4	-0.7	x	-3.4
O=C(NNC(=O)c1cccc(S(=O)(=O)N2CCc3ccccc32)c1)c1ccccc1	-16.4	-25.5*	-2.1	-1.2	x
O=C(Cc1cccc2ccccc12)NCCOc1ccccc1F	2.6	-38.9*	-5.7	-1.1	-1.0
O=C(O)c1cccc(S(=O)(=O)NCCC(c2ccccc2)c2ccccc2)c1	4.0	-27.1*	-0.2	0.3	x
O=C(CN1C(=O)c2ccccc2S1(=O)=O)c1ccc2c(c1)OCCCO2	x	-7.5	-3.5	-3.1	x
O=C(CSc1ccccc1)N/N=C/c1ccccc1O	-20.3	-18.6*	0.4	-4.0	x
O=C1CC(c2ccccc2)Oc2cc(O)cc(O)c21 (stereo not drawn)	x	x	2.0	0.5	60.3*
c1ccc(CSc2ncnc3c2ncn3C2CCCCO2)cc1 (stereo not drawn)	100.4*	-18.8	-3.1	-4.2	83.8*
CCOC(=O)C1=C(COC(=O)c2cccc(N(C)C)c2)NC(=O)NC1C (stereo not drawn)	77.9	-2.6	5.1	38.1*	60.5*
C=CCNc1nnc(-c2ccncc2)s1	7.8	x	x	x	x
CCOC(=O)CN1N=C(/C=C/c2ccc(OC)cc2)CCC1=O	x	x	x	x	10.7
Cc1ccsc1C(=O)OCc1nnc(-c2ccccc2)o1	95.9*	-17.1	-2.0	13.2	62.9*
O=C1C[C@@](C(=O)NCCN2CCOCC2)(c2ccc([N+](=O)[O-])cc2)[C@@H](c2ccc(CO)cc2I)N1CC12CC3CC(CC(C3)C1)C2	x	x	26.7*	x	x
O=C1[C@@H](c2ccccc2)CC[C@@H]2C=CC[C@H]3CCN1[C@@H]32	x	14.5	-1.0	-1.0	x
COc1ccc(C#Cc2ccc([C@H]3[C@H]4CN(C(=O)Nc5ccccc5F)CCCCN4[C@H]3CO)cc2)cc1	x	-2.1	-6.1	x	10.9
Cc1cc2ccccn2c1C(=O)Nc1cccc(Cl)c1	-2.5	-33.3*	1.6	0.0	x
CC(=O)Oc1ccccc1C(=O)C=Cc1cccc([N+](=O)[O-])c1	-93.5	-44.6*	9.6	-5.3	x
SMILES	MITF TRPM1 HTS	rRNA inh HTS	AF4-AF9 inh	Wnt act	esBAF inh
CC(C)CCn1cnc2c(NCc3ccccc3)ncnc21	45.5	x	x	x	46.2*
COc1ccc(-c2ccc(SCc3ccccn3)nn2)cc1OC	9.2	-17.3	-1.1	-0.7	1.7
CN(C)CC#Cc1ccc([C@@H]2[C@@H](CO)N3CCCCN(CC4CC4)C[C@H]23)cc1	x	5.8	15.8	x	x
OC[C@@H]1[C@@H](c2ccc(C#Cc3ccccc3F)cc2)[C@@H]2CN(CC3CCOCC3)CCCCN12	x	-3.6	13.0	x	-4.1
C[C@H](CO)N1C[C@H](C)[C@@H](CN(C)C(=O)c2ccncc2)OCCCC[C@H](C)Oc2ccc(NS(C)(=O)=O)cc2C1=O	x	0.1	-0.6	x	-1.0
COc1ccc(NC(=S)c2ccncc2)cc1	-6.7	x	x	8.6	x
O=C(Nc1ccccc1OC(F)F)c1cc2c(s1)CCC2	32.7	-35.5	-8.9	x	44.4*
O=C(Nc1ccccc1)OCCN1CCN(Cc2ccccc2)CCC1=O	10.9	1.5	2.7	-3.3	-14.6
COc1ccc(C(=S)Nc2ccc(C)cc2)cc1	109.2*	x	x	x	x
O=C1CN(S(=O)(=O)c2ccc(Cl)cc2)c2ccccc2N1	1.9	-22.0*	-2.4	-1.1	2.5
CCn1c(C)cc(C(=O)COC(=O)c2cccnc2SC)c1C	27.0	4.7	-1.6	16.8	52.8*
COCCOC(=O)N1C(=O)[C@@]2(c3cc(C#CCC(C(=O)OC)C(=O)OC)ccc31)[C@H](c1ccccc1OCCO)N1[C@H](c3ccccc3)[C@H](c3ccccc3)OC(=O)[C@H]1[C@@H]2C(=O)NC[C@H](O)c1ccccc1	x	x	-1.8	x	x
C[C@H](CO)N1C[C@H](C)[C@@H](CN(C)C(=O)Cc2ccccc2)OCCCC[C@H](C)Oc2ccc(NS(=O)(=O)c3ccccc3)cc2C1=O	x	-3.3	-0.8	x	1.7
CCn1cc(Br)c(C(=O)Nc2ccc(OC)cc2)n1	40.6	-11.9	x	x	33.8
NC(=O)CC(NC(=O)Cc1cccc2ccccc12)c1ccc(NC2CCN(Cc3ccccc3)CC2)c([N+](=O)[O-])c1 (stereo not drawn)	-2.1	4.2	53.6*	-4.0	8.7
Cc1nn(-c2nc3ccccc3[nH]2)c(N)c1-c1ccccc1	68.5	x	x	54.8*	x
CC(=O)Nc1ccc(/C=N/N2CCCCC2)cc1	74.3	25.6	2.7	8.7	61.6*
CO[C@H]1CN(C)C(=O)c2cc(NC(=O)c3ccc(Oc4ccccc4)cc3)ccc2OC[C@@H](C)NC[C@@H]1C	x	-4.0	9.6	x	-2.5
COc1cccc(NC(C)(C)c2nnnn2-c2c(C)cccc2C)c1	x	-24.2*	0.7	-0.5	-3.5
COc1ccc(C(=O)C[n+]2cn(C(F)F)c3ccccc32)c(F)c1	13.4	-21.0	-4.7	14.2	52.1*
Cc1ccc(S(=O)(=O)Nc2cccc(-c3ccc(N4CCCCCC4)nn3)c2)cc1C	57.8	-7.1	-3.5	13.1	46.3*
C(/C=C/c1ccco1)=N/N1CCN(c2ccccc2)CC1	113.0*	x	x	x	25.1
CCOc1ccc(CC(=O)NNC(=O)NC2CCCCC2)cc1	-10.3	11.6	3.3	-0.8	x
